In all, about 5,500 compounds went through this assay and about 2,000 (36%) were called active. Another 18% or so got no clear call; they are omitted. Cut-off read from the data, not from the text of the source: active = normalized growth mostly below about 0.91 (no sharp cut-off); inconclusive = no clear call, values can overlap the other calls; inactive = mostly above about 0.92. This is one part of the list.
Assay: chemical genetic growth profiling, strain panel (AID 1159580);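 note: tested at 20 µM; growth read once vehicle control cultures reached saturation at 30 °C; 1 = growth at the plate median or of vehicle wells; lower values mean less growth of the strain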
Conditions: S. cerevisiae deletion strains, growth OD
[1] = locus YAR019C, strain CDC15, hits give low values
[2] = locus YBL105C, strain PKC1, hits give low values
[3] = locus YBR135W, strain CKS1, hits give low values
[4] = locus YBR136W, strain MEC1, hits give low values
[5] = locus YBR160W, strain CDC28, hits give low values
[6] = locus YDL017W, strain CDC7, hits give low values
[7] = locus YDL028C, strain MPS1, hits give low values
[8] = locus YDL101C, strain DUN1, hits give low values
[9] = locus YDL108W, strain KIN28, hits give low values
[10] = locus YDL132W, strain cdc53, hits give low values
[11] = locus YDL214C, strain PRR2, hits give low values
[12] = locus YDR052C, strain DBF4, hits give low values
[13] = locus YDR054C, strain cdc34, hits give low values
[14] = locus YDR226W, strain ADK1, hits give low values
[15] = locus YDR477W, strain SNF1, hits give low values
[16] = locus YER123W, strain YCK3, hits give low values
[17] = locus YER133W, strain GLC7, hits give low values
[18] = locus YFL009W, strain cdc4, hits give low values
[19] = locus YFL029C, strain CAK1, hits give low values
[20] = locus YFR003C, strain YPI1, hits give low values
[21] = locus YFR019W, strain FAB1, hits give low values
[22] = locus YFR028C, strain CDC14, hits give low values
[23] = locus YGR040W, strain KSS1, hits give low values
[24] = locus YGR052W, strain FMP48, hits give low values
[25] = locus YGR092W, strain DBF2, hits give low values
[26] = locus YHR030C, strain SLT2, hits give low values
[27] = locus YHR079C, strain IRE1, hits give low values
[28] = locus YHR082C, strain KSP1, hits give low values
[29] = locus YHR205W, strain SCH9, hits give low values
[30] = locus YIL147C, strain SLN1, hits give low values
[31] = locus YJL095W, strain BCK1, hits give low values
[32] = locus YJL128C, strain PBS2, hits give low values
[33] = locus YJL157C, strain FAR1, hits give low values
[34] = locus YJR016C, strain ILV3, hits give low values
[35] = locus YJR066W, strain TOR1 (second series), hits give low values
[36] = locus YJR066W, strain TOR1, hits give low values
[37] = locus YKL048C, strain ELM1, hits give low values
[38] = locus YKL067W, strain YNK1, hits give low values
[39] = locus YKL101W, strain HSL1, hits give low values
[40] = locus YKL193C, strain SDS22, hits give low values
[41] = locus YKL203C, strain TOR2, hits give low values
[42] = locus YLR113W, strain HOG1, hits give low values
[43] = locus YLR133W, strain CKI1, hits give low values
[44] = locus YLR403W, strain SFP1, hits give low values
[45] = locus YML070W, strain DAK1, hits give low values
[46] = locus YMR001C, strain CDC5, hits give low values
[47] = locus YMR205C, strain PFK2 (second series), hits give low values
[48] = locus YMR277W, strain FCP1, hits give low values
[49] = locus YNL006W, strain LST8, hits give low values
[50] = locus YNL020C, strain ARK1, hits give low values
[51] = locus YNL161W, strain CBK1, hits give low values
[52] = locus YNL183C, strain NPR1, hits give low values
[53] = locus YNL207W, strain RIO2, hits give low values
[54] = locus YNL222W, strain SSU72, hits give low values
[55] = locus YNL307C, strain MCK1 (second series), hits give low values
[56] = locus YOL078W, strain AVO1, hits give low values
[57] = locus YOL136C, strain PFK27, hits give low values
[58] = locus YOR061W, strain CKA2, hits give low values
[59] = locus YOR119C, strain RIO1, hits give low values
[60] = locus YOR231W, strain MKK1, hits give low values
[61] = locus YOR329C, strain SCD5, hits give low values
[62] = locus YPL031C, strain PHO85, hits give low values
[63] = locus YPL153C, strain RAD53, hits give low values
[64] = locus YPL204W, strain HRR25, hits give low values
[65] = locus YPL209C, strain IPL1, hits give low values
[66] = locus YPL256C, strain CLN2, hits give low values
[67] = locus YPR025C, strain CCL1, hits give low values
[68] = locus YPR106W, strain ISR1, hits give low values
[69] = locus YPR111W, strain DBF20, hits give low values
[70] = strain NNK1, hits give low values
[71] = strain TSCII, hits give low values

Measured: normalized growth

CC(C)(C)NCC(O)COc1cccc2[nH]c(=O)[nH]c12 (stereo not given)
inactive: locus YAL040C, strain CLN3, hits give low values 1.02 | locus YCL061C, strain MRC1 (second series), hits give low values 1.01 | locus YDR150W, strain NUM1, hits give low values 1 | locus YDR363W, strain ESC2, hits give low values 1.01 | locus YER002W, strain NOP16, hits give low values 1.02 | locus YJR075W, strain HOC1, hits give low values 1.01 | locus YMR263W, strain SAP30, hits give low values 1 | locus YNL175C, strain NOP13, hits give low values 1.03 | locus YNL197C, strain WHI3, hits give low values 1.02 | locus YNL224C, strain SQS1, hits give low values 0.991 | locus YNL322C, strain KRE1, hits give low values 1.03 | locus YOR083W, strain WHI5 (second series), hits give low values 0.988 | locus YPL241C, strain CIN2, hits give low values 1

CC(C)(C)c1ccc(N/N=C(\C#N)C(N)=O)cc1
active: [1] 0.111 | [2] 0.0972 | [3] 0.109 | [4] 0.109 | [5] 0.114 | [6] 0.0979 | [7] 0.117 | [8] 0.115 | [9] 0.11 | [10] 0.142 | [11] 0.114 | [12] 0.146 | [13] 0.107 | [14] 0.117 | [15] 0.103 | [16] 0.104 | [17] 0.133 | [18] 0.105 | [19] 0.11 | [20] 0.0948 | [21] 0.103 | [22] 0.108 | [23] 0.108 | [24] 0.145 | [25] 0.101 | [26] 0.189 | [27] 0.214 | [28] 0.225 | [29] 0.000939 | [30] 0.107 | [31] 0.166 | [32] 0.0973 | [33] 0.112 | [34] 0.101 | [35] 0.0973 | [36] 0.207 | [37] 0.134 | [38] 0.118 | [39] 0.103 | [40] 0.109 | [41] 0.112 | [42] 0.212 | [43] 0.0995 | [44] 0.00739 | [45] 0.116 | [46] 0.112 | [47] 0.0978 | [48] 0.105 | [49] 0.0902 | [50] 0.0965 | [51] 0.112 | [52] 0.135 | [53] 0.102 | [54] 0.107 | [55] 0.109 | [56] 0.108 | [57] 0.122 | [58] 0.092 | [59] 0.119 | [60] 0.249 | [61] 0.101 | [62] 0.103 | [63] 0.0998 | [64] 0.108 | [65] 0.0972 | [66] 0.243 | [67] 0.112 | [68] 0.107 | [69] 0.131 | [70] 0.105 | [71] 0.106

N#C/C(=N/Nc1ccc(F)cc1)S(=O)(=O)c1ccc(Cl)cc1
inactive: [1] 0.976 | [2] 0.97 | [3] 0.965 | [4] 0.969 | [5] 0.965 | [6] 0.972 | [7] 0.971 | [8] 0.974 | [9] 0.957 | [10] 0.966 | [11] 0.94 | [12] 0.964 | [13] 0.976 | [14] 0.963 | [15] 0.961 | [16] 0.922 | [17] 0.968 | [18] 0.978 | [19] 0.973 | [20] 0.974 | [21] 0.912 | [22] 0.959 | [23] 0.94 | [24] 0.952 | [25] 0.912 | [26] 0.982 | [27] 0.993 | [28] 0.994 | [29] 0.907 | [30] 0.976 | [31] 0.926 | [32] 0.942 | [33] 0.953 | [34] 0.977 | [35] 0.924 | [36] 0.996 | [37] 0.932 | [38] 0.96 | [39] 0.93 | [40] 0.978 | [41] 0.99 | [42] 0.941 | [43] 0.942 | [44] 0.899 | [45] 0.939 | [46] 0.975 | [47] 0.96 | [48] 0.979 | [49] 0.989 | [50] 0.946 | [51] 0.966 | [52] 0.988 | [53] 0.969 | [54] 0.977 | [55] 0.912 | [56] 0.97 | [57] 0.905 | [58] 0.979 | [59] 0.998 | [60] 0.953 | [61] 0.975 | [62] 0.954 | [63] 0.956 | [64] 0.904 | [65] 0.975 | [66] 1.01 | [67] 0.974 | [68] 0.975 | [69] 0.969 | [70] 0.972 | [71] 0.966

Reference: PubChem BioAssay AID1159580 (chemical genetic matrix, 2015)
